SRC2 TRFRET art – TR-FRET artefact, counter-screen to PPARgamma/SRC-2 agonist assay. TR-FRET ratio at 8 µM. AID 1049. 200,000 compounds, 0.4% hits. hits give high values
SRC1 TRFRET art – flags TR-FRET format artefacts in PPARgamma SRC-1 recruitment agonist screen | TR-FRET detection artefact counter-screen, emission ratio; hits give high values | TR-FRET ratio at 8 µM | 99,000 compounds, 0.34% hits | AID 1051; in the data active means TR-FRET ratio above about 2300
PPARg SRC3 recr – promotes SRC-3 coactivator recruitment by human PPARgamma | P37231 | biochemical PPARgamma/SRC-3 coactivator recruitment assay | activation, % at 8 µM | 200,000 compounds, 0.26% hits | AID 731; in the data active means activation above about 23%;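 further: 0% = DMSO and 100% = reference agonist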
Target sequence (P37231 whole entry, looked up): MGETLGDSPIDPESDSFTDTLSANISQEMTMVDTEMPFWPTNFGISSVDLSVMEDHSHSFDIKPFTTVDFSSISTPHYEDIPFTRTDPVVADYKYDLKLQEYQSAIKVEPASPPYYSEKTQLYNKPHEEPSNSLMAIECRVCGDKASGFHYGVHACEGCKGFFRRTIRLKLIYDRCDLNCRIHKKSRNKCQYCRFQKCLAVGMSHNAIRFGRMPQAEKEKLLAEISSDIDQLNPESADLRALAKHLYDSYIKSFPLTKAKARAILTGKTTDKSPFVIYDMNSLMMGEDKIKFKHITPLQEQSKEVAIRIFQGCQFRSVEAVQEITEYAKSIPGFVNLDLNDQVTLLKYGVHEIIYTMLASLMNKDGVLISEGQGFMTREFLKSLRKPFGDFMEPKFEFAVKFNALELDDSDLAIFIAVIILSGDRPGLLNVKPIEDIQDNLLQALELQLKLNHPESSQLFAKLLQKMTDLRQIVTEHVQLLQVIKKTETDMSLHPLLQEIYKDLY
SRC3 TRFRET art – TR-FRET artefact, counter-screen to PPARgamma/SRC-3 agonist assay | PPARgamma/SRC-3 format; hits give high values | TR-FRET ratio at 8 µM | 99,000 compounds, 0.39% hits | AID 1048
PPARg SRC1 recr – promotes SRC-1 coactivator recruitment by human PPARgamma; PPARgamma-SRC-1 coactivator recruitment biochemical assay; activation, % at 8 µM; 200,000 compounds, 0.41% hits; AID 631; in the data active means activation above about 19%;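 further: 0% = DMSO and 100% = reference agonist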
PPARg SRC-2 ag – promotes SRC-2 coactivator recruitment by human PPARgamma. P37231. AID 1032. activation, % at 8 µM. 200,000 compounds, 0.34% hits. PPARgamma LBD-SRC-2 recruitment, biochemical; in the data active means activation above about 22%;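 further: 0% = vehicle and 100% = reference agonist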
The depositor's hits bear a star; nt = no result given. The list is not random: actives were taken first. Their share in the collection is about 0.9%. Unless noted, no stated cut-off is given here; in the data, active means TR-FRET ratio above about 2000; inactive means the rest.

SMILES	SRC2 TRFRET art	SRC1 TRFRET art	PPARg SRC3 recr	SRC3 TRFRET art	PPARg SRC1 recr	PPARg SRC-2 ag
CCOC(=O)c1c(O)c2ccccc2n(CC)c1=O	1599	1802	2.3	1375	4.7	0.4
Cc1nn(Cc2c(F)cccc2Cl)c(C)c1[N+](=O)[O-]	1578	1688	-0.3	1841	21.3*	0.3
CCOC(=O)c1c(NC(=O)CSc2nc(C)cc(C)c2C#N)sc(C(C)=O)c1C	3647*	nt	10.5	nt	6.4	62.5*
Cc1ccc(CSc2nc3c(cc2C#N)CCC3)cc1	1460	nt	1.5	nt	30.3*	-4.0
CCCCn1c(-c2cc(Cl)ccc2OC)n[nH]c1=S	1787	nt	19.0	nt	13.5	22.3*
CCn1c(C)c(C(C)=O)cc(C#N)c1=O	1784	2282	4.8	1772	1.2	7.6
COc1ccc(Nc2ccc(Nc3ccc(OC)cc3)nn2)cc1	1769	2360*	14.3	1723	13.2	17.8
O=C(CSc1nc2nc3c(cc2c(=O)n1-c1ccccc1)CCCC3)Nc1cccc2ccccc12	2372*	2437*	-1.8	2727*	2.8	12.1
CCCCn1c(SCc2nc(N)nc(Nc3ccccc3C)n2)nc2ccccc2c1=O	1460	nt	-10.2	nt	-1.8	-5.2
CCOC(=O)CS(=O)(=O)c1ccccc1	1540	nt	3.7	nt	0.9	0.5
CSC1=NC2(CC(c3ccccc3)Oc3cc(O)ccc32)CC(C)(C)N1 (stereo unspecified)	1633	nt	28.6*	nt	3.9	11.8
Fc1ccc(CSc2ncnc3c2oc2ccccc23)cc1	1720	2218	10.4	1683	14.7	10.2
N#CC1=C(N)SC(N)=C(C#N)C1c1ccoc1	2095*	nt	28.3*	nt	20.9*	30.7*
S=c1[nH]nc(-c2cccnc2)o1	1625	nt	12.1	nt	17.2	13.2
COc1ccc2c(c1)C=C(C(=O)OCc1cccnc1)CO2	1481	1628	-2.0	1331	-4.5	-1.0
Nc1nc2ccc(N3CCOCC3)cc2s1	1575	nt	7.7	nt	24.8*	7.5
Cc1csc(NC(=O)CSc2nnc(NC(=O)C3CC(=O)N(c4ccccc4)C3)s2)n1 (stereo unspecified)	1627	2325*	6.3	1413	2.5	15.4
Cn1cccc1-c1nc2ccc(NC(=O)c3ccccc3)cc2[nH]1	1614	nt	7.1	nt	0.7	26.0*
Cc1cccn2c(=O)c3cc(C(=O)NCCN4CCOCC4)c(=N)n(CCc4ccccc4)c3nc12	1506	nt	27.9*	nt	6.7	6.4
Cc1cccc(CN2CCN(CC(=O)NCCCN3CCN(c4ccc(F)cc4)CC3)C2=O)c1	1486	nt	4.6	nt	1.5	15.3
C=CCn1c(=O)c2ccccc2n2c(SCc3nc(N)nc(Nc4ccccc4C)n3)nnc12	1648	nt	7.5	nt	21.7*	5.2
Cc1ccc(S(=O)(=O)N2CCCCC2)cc1NC(=O)CSc1nccn1C	1736	2368*	3.1	1625	3.9	-4.3
COc1ccc([N+](=O)[O-])cc1N(CC(=O)N1CCCCC1)S(C)(=O)=O	1639	1766	4.9	1635	9.0	-1.6
Cc1c(C(=O)N/N=C/c2ccncc2)no[n+]1[O-]	1561	1660	-0.4	1438	-1.6	4.8
Clc1cccc2sc(N3CCN(c4ccccc4)CC3)nc12	1671	2030	-1.3	1618	1.4	28.1*
SMILES	SRC2 TRFRET art	SRC1 TRFRET art	PPARg SRC3 recr	SRC3 TRFRET art	PPARg SRC1 recr	PPARg SRC-2 ag
S=C(Nc1ccc(Oc2ccccc2)cc1)N1CCN(c2ccccn2)CC1	1419	1480	-2.0	1556	-7.2	-4.9
NS(=O)(=O)c1ccc(CCNC(=O)c2cc(-c3ccccc3)nc3ccccc23)cc1	1481	1708	0.3	1586	-0.9	-1.2
COc1ccc(N2C(=O)c3ccccc3NC2c2ccc(OC)c(CSc3ccccn3)c2)cc1 (stereo unspecified)	2247*	nt	9.9	nt	9.1	21.6
CCOC(=O)c1c(CSc2cccs2)n(C)c2cc(Br)c(O)c(CN(C)C)c12	1596	1744	0.6	1393	-8.3	-1.1
COc1ccc(/C=c2\s/c(=C(/C#N)C(=O)NCc3ccco3)n(-c3ccccc3)c2=O)cc1	1506	1726	-1.5	1411	-6.0	-4.9
C=CCn1c(SCC(=O)NCc2ccc3c(c2)OCO3)nc2scc(-c3ccccc3)c2c1=O	1974*	nt	1.9	nt	8.7	5.3
O=C(COC(=O)c1cc(Br)ccc1O)Nc1cc(S(=O)(=O)N2CCCC2)ccc1Cl	1710	2170	1.8	2102*	-0.3	-2.9
CC(=O)OCC(=O)Nc1cc(S(=O)(=O)N2CCCCCC2)ccc1Cl	1518	1694	-2.0	1482	-2.6	3.0
CNC(=O)c1ccc(CNC(=O)OCc2ccccc2)cc1	1538	1683	-1.1	1538	-4.0	-1.2
COc1ccc(CCNC(=O)COc2ccc(C)nc2[N+](=O)[O-])cc1	1371	1809	0.5	1746	2.8	3.6
CCC1CCCCN1C(=O)CSc1nc(N)cc(N)n1 (stereo unspecified)	1990*	1816	1.3	1654	0.0	0.3
Cn1cc(SCC(=O)Nc2ccc3c(c2)OCO3)c2ccccc21	1634	nt	-6.6	nt	-2.2	-3.5
O=C(CSc1nnc(C2CC2)n1-c1ccccc1)NCCc1ccc(F)cc1	2046*	nt	12.4	nt	0.2	22.5*
CCOC(=O)C1=NN(c2cccc(Cl)c2)C2=NC(C)=C(C(=O)OC)C(c3cccs3)N12 (stereo unspecified)	1618	nt	4.8	nt	9.4	26.7*
Fc1ccc2nc(Nc3nc4cc5c(cc4s3)OCCO5)sc2c1	2038*	2154	3.7	2582*	8.0	2.7
Cc1nc2ncccn2c1-c1csc(Nc2ccccc2)n1	1514	1937	1.6	1596	1.7	4.8
C=CCn1c(=NC(=O)c2cc(-c3cccs3)nc3ccccc23)sc2cc(S(N)(=O)=O)ccc21	1739	1639	3.2	2319*	6.7	3.8
Cc1ccc(-n2c(N)c(C(=O)N3CCN(C)CC3)sc2=S)cc1	1307	nt	29.9*	nt	2.9	-3.8
Nc1ccc2c(c1)Cc1cc([N+](=O)[O-])ccc1-2	2054*	1760	2.5	1573	20.0	10.7
c1ccc(-n2ncc3c2ncn2nc(-c4ccco4)nc32)cc1	2763*	nt	14.7	nt	12.5	46.6*
O=C(c1cc2sccc2n1Cc1ccc(F)cc1)N1CCN(c2nc3ccccc3s2)CC1	2655*	nt	-3.4	nt	7.8	7.5
CC(C)C(C)NC(=O)COC(=O)/C=C/c1ccc(S(=O)(=O)N2CCc3ccccc32)cc1 (stereo unspecified)	1818	2023	3.6	1627	1.8	1.3
Cc1cc(C)cc(NC(=O)Nc2ccc(Cl)cn2)c1	1573	1623	3.1	1514	2.5	-0.3

Bioassay records: PubChem, The Scripps Research Institute Molecular Screening Center
